In the supplement of paper PMC10849652:
Of roughly 7,900 targets only a part is listed; those with a hit were picked by preference. About 0.6% of all pairs of compound and target were hits. Unmarked numbers belong to inactive results.

Experiments:
Experiment in all cases: log2 fold change, soluble protein after heating vs DMSO (PISA); higher = thermal stabilisation; K562 cells, 10 uM, 30 min; active = over 0.2 and 3.5 SD of the protein, either way, in both replicates (recomputed)
[1] = compound: CS(=O)(=O)c1ccc(-c2cnc(N)c(C(=O)Nc3ccccc3)n2)cc1
In short: (§1)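 Soluble protein was quantified by TMTpro 16plex LC-MS/MS after channel sums were equalised. It was obtained as the supernatant after 21,000xg for 90 min from pooled aliquots of K562 cells (2×10^6 cells/mL, 10 μM compound, 30 min) heated for 3 min across 48°C-58°C and extracted in PBS with 0.5% NP-40 at 4°C. Thermal stability values are relative to control samples and come from duplicates. They are given as log2 fold changes.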

crizotinib = compound: C[C@@H](Oc1cc(-c2cnn(C3CCNCC3)c2)cnc1N)c1c(Cl)ccc(F)c1Cl [crizotinib]
In short: as §1

[2] = compound: C[C@@H]1COCCN1C2=NC(=NC(=C2)C3(CC3)S(=O)(=O)C)C4=C5C=CNC5=CC=C4
In short: as §1

duvelisib = compound: C[C@H](Nc1ncnc2nc[nH]c12)c1cc2cccc(Cl)c2c(=O)n1-c1ccccc1 [duvelisib]
In short: as §1

gandotinib = compound: Cc1cc(Nc2cc(CN3CCOCC3)c3nc(C)c(Cc4ccc(Cl)cc4F)n3n2)n[nH]1 [gandotinib]
In short: as §1

tozasertib = compound: Cc1cc(Nc2cc(N3CCN(C)CC3)nc(Sc3ccc(NC(=O)C4CC4)cc3)n2)n[nH]1 [tozasertib]
In short: as §1

[3] = compound: Cc1cc(SCc2sc(-c3ccc(C(F)(F)F)cc3)nc2C)ccc1OCC(=O)O
In short: as §1

doramapimod = compound: Cc1ccc(-n2nc(C(C)(C)C)cc2NC(=O)Nc2ccc(OCCN3CCOCC3)c3ccccc23)cc1 [doramapimod]
In short: as §1

ispinesib = compound: Cc1ccc(C(=O)N(CCCN)[C@@H](c2nc3cc(Cl)ccc3c(=O)n2Cc2ccccc2)C(C)C)cc1 [ispinesib]
In short: as §1

bafetinib = compound: Cc1ccc(NC(=O)c2ccc(CN3CC[C@H](N(C)C)C3)c(C(F)(F)F)c2)cc1Nc1nccc(-c2cncnc2)n1 [bafetinib]
In short: as §1

[4] = compound: Cc1cccc(CC(=O)N2CCc3c2ccc(-c2cn(C)c4ncnc(N)c24)c3F)n1
In short: as §1

nilotinib = compound: Cc1cn(-c2cc(NC(=O)c3ccc(C)c(Nc4nccc(-c5cccnc5)n4)c3)cc(C(F)(F)F)c2)cn1 [nilotinib]
In short: as §1

[5] = compound: Cc1nc(Nc2n[nH]c3c2CN(C(=O)N[C@H](CN(C)C)c2ccccc2)C3(C)C)c2sccc2n1
In short: as §1

dasatinib = compound: Cc1nc(Nc2ncc(C(=O)Nc3c(C)cccc3Cl)s2)cc(N2CCN(CCO)CC2)n1 [dasatinib]
In short: as §1

[6] = compound: Cc1ncc(-c2ccnc(Nc3ccc(S(C)(=O)=O)cc3)n2)n1C(C)C
In short: as §1

[7] = compound: Cn1cc(-c2ccc3nnc(C(F)(F)c4ccc5ncccc5c4)n3n2)cn1
In short: as §1

tipifarnib = compound: Cn1cncc1[C@@](N)(c1ccc(Cl)cc1)c1ccc2c(c1)c(-c1cccc(Cl)c1)cc(=O)n2C [tipifarnib]
In short: as §1

mubritinib = compound: FC(F)(F)c1ccc(/C=C/c2nc(COc3ccc(CCCCn4ccnn4)cc3)co2)cc1 [mubritinib]
In short: as §1

[8] = compound: C[C@H](C1=CC=C(C=C1)C(=O)NC2=C3C=CNC3=NC=C2)N
In short: as §1

[9] = compound: Cn1cc(-c2ccc3c(c2)CCN3C(=O)Cc2cccc(C(F)(F)F)c2)c2c(N)ncnc21
In short: as §1

UniProt Q68D20, sequence (Q68D20 whole entry, looked up): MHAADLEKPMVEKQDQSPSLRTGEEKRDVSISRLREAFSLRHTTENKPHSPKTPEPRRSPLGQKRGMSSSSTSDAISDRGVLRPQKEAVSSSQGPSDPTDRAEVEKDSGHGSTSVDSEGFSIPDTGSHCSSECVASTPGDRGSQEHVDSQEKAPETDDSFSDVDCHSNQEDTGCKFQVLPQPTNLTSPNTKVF
UniProt P28065, sequence (P28065 whole entry, looked up): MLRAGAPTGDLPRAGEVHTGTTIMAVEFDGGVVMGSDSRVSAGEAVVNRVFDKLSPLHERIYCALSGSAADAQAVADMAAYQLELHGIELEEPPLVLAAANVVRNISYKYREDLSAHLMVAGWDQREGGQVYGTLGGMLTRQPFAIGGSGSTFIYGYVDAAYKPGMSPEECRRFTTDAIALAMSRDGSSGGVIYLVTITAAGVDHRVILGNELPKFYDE
UniProt P27815, sequence (P27815 whole entry, looked up): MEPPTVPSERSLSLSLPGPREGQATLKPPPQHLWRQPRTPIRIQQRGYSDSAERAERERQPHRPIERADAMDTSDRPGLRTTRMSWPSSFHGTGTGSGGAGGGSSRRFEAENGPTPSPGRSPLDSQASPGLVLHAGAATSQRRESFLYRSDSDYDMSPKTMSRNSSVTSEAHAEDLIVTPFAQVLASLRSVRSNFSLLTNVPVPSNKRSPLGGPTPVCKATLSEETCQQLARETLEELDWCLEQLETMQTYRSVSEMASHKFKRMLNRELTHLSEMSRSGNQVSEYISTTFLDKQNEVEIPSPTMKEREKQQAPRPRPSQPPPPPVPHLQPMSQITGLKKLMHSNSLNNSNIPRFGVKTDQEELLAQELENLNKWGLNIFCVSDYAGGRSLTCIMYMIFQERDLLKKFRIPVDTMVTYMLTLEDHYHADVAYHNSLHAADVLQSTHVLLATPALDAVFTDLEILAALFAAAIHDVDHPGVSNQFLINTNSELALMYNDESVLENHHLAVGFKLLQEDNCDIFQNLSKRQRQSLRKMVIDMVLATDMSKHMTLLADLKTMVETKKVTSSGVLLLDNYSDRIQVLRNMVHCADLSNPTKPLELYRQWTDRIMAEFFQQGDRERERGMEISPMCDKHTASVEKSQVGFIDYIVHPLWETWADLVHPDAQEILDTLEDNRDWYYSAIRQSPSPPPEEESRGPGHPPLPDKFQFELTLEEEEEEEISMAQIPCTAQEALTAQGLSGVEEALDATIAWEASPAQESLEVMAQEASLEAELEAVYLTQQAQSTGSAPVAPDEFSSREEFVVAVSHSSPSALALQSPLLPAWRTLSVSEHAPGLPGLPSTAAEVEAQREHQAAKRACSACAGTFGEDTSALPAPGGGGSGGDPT
UniProt P41247, sequence (P41247 whole entry, looked up): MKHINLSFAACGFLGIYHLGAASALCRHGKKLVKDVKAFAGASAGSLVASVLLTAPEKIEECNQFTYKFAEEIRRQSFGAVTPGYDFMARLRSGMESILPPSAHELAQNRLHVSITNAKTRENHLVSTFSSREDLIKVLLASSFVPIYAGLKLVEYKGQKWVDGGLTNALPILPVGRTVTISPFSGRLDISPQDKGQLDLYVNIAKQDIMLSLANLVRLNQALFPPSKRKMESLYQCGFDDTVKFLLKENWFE
UniProt Q86UU1, sequence (Q86UU1 whole entry, looked up): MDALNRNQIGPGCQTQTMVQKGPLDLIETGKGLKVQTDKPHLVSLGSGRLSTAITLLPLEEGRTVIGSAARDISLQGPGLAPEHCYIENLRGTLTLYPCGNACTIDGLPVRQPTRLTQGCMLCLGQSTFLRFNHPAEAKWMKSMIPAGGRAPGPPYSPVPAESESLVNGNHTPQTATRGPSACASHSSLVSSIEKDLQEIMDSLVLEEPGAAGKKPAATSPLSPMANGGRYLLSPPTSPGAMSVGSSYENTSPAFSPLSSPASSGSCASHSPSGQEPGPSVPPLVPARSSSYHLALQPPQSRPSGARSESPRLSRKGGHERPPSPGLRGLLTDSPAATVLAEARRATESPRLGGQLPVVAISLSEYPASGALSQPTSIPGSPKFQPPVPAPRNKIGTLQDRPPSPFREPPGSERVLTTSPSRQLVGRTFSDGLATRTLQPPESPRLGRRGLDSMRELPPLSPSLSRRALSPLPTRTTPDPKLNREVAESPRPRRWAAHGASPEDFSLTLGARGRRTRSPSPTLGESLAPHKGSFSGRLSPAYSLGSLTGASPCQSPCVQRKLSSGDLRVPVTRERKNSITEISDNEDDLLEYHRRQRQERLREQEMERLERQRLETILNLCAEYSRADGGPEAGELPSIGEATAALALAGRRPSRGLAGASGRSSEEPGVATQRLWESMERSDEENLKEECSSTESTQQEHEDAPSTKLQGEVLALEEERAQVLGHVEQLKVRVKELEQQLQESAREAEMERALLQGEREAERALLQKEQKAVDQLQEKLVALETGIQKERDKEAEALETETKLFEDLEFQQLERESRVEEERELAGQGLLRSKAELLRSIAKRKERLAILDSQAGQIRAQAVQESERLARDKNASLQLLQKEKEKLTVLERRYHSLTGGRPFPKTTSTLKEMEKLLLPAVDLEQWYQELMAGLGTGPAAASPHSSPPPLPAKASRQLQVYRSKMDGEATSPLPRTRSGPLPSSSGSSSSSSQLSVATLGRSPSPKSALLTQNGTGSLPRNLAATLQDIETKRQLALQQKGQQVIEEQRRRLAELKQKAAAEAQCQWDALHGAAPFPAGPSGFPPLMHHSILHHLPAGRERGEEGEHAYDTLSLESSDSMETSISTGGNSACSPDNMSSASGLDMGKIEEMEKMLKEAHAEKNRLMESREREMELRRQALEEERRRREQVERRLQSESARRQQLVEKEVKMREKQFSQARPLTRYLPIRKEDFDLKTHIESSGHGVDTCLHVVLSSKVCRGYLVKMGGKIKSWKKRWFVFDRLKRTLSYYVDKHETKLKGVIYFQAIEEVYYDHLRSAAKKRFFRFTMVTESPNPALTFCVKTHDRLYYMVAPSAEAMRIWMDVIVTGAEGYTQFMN
UniProt O15355, sequence (O15355 whole entry, looked up): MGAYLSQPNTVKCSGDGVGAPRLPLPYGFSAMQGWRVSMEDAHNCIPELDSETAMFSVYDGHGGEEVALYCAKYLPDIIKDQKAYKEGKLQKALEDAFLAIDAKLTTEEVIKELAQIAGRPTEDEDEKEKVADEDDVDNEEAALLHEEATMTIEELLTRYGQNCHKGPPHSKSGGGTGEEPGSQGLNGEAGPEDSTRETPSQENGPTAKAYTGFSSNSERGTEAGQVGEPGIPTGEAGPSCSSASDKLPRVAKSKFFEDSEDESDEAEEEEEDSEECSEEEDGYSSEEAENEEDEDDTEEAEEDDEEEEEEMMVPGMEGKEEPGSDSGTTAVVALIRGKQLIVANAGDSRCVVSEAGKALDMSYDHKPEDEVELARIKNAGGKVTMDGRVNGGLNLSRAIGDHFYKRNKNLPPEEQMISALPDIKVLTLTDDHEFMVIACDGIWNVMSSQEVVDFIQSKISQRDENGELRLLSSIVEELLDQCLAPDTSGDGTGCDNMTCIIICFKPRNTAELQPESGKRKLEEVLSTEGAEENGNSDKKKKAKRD
UniProt Q8N2W9, sequence (Q8N2W9 whole entry, looked up): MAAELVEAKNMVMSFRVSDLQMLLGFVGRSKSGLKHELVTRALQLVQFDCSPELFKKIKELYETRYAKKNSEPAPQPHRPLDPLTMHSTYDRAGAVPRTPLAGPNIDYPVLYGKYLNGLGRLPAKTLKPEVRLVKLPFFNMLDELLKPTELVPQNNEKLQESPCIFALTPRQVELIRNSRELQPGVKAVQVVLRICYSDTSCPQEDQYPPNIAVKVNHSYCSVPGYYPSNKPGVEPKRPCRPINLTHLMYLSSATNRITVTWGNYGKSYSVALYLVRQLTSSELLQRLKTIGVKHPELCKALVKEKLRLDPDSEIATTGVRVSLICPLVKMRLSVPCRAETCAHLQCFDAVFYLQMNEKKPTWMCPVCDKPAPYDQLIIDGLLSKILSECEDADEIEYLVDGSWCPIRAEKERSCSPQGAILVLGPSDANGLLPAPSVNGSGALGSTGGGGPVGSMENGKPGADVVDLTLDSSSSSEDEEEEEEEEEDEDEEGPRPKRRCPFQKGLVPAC
UniProt Q15173, sequence (Q15173 whole entry, looked up): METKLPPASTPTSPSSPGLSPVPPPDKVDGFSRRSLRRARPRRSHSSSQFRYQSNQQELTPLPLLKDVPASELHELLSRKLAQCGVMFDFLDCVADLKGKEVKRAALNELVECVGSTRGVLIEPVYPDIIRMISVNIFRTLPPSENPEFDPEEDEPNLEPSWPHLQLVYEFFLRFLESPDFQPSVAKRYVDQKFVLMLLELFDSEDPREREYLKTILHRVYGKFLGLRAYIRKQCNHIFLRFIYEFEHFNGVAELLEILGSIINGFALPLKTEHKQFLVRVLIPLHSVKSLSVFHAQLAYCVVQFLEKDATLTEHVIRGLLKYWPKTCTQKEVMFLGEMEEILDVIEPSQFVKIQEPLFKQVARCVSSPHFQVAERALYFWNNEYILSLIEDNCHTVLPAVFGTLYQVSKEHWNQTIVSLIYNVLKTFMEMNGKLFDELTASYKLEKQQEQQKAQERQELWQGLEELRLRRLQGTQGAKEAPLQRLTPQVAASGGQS
UniProt P60484, sequence (P60484 whole entry, looked up): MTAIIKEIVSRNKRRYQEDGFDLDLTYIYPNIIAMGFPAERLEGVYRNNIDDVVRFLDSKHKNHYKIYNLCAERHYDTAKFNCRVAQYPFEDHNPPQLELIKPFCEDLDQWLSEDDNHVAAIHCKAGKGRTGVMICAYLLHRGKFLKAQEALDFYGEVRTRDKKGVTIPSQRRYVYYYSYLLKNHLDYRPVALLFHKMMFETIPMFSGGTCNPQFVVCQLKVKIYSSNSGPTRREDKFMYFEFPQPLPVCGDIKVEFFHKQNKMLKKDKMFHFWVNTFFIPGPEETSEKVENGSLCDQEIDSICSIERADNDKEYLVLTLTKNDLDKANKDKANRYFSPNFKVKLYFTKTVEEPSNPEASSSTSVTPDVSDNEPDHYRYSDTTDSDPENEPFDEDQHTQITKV

| Target | log2 fold change [1] | log2 fold change (crizotinib) | log2 fold change [2] | log2 fold change (duvelisib) | log2 fold change (gandotinib) | log2 fold change (tozasertib) | log2 fold change [3] | log2 fold change (doramapimod) | log2 fold change (ispinesib) | log2 fold change (bafetinib) | log2 fold change [4] | log2 fold change (nilotinib) | log2 fold change [5] | log2 fold change (dasatinib) | log2 fold change [6] | log2 fold change [7] | log2 fold change (tipifarnib) | log2 fold change (mubritinib) | log2 fold change [8] | log2 fold change [9] |
| --- | --- | --- | --- | --- | --- | --- | --- | --- | --- | --- | --- | --- | --- | --- | --- | --- | --- | --- | --- | --- |
| PKM isoform 2 (UniProt P14618) | -0.053 | -0.033 | -0.154 | -0.001 | 0.131 | 0.056 | 0.12 | 0.029 | 0.016 | -0.155 | 0.029 | 0.121 | -0.104 | -0.014 | 0.198 | 0.017 | 0.209 | 0.05 |  |  |
| PCBP2 (UniProt F8VRH0) | -0.181 | -0.075 | -0.22 | -0.299 | 0.013 | -0.055 | 0.074 | -0.225 |  | 0.293 | -0.039 | -0.347 | -0.215 | -0.146 | -0.009 |  | 0.067 | 0.129 | -0.267 | 0.112 |
| PPM1G (UniProt O15355) | 0.114 | -0.028 | 0.045 | 0.044 | -0.026 | 0.081 | 0.171 | -0.008 | -0.055 | 0.001 | 0.048 | -0.041 | -0.05 | -0.097 | 0 | 0.117 | -0.133 | 0.105 | -0.083 | 0.096 |
| PSMB9 (UniProt P28065) | 0.259 | 0 | 0.075 |  | 0.126 |  |  | 0.084 |  | -0.22 | -0.122 |  |  |  |  |  | 0.03 |  | 0.066 | 0.054 |
| PHC3 isoform 7 (UniProt Q8NDX5) | -0.068 | -0.194 | 0.317 |  |  |  |  | 0.131 |  | 0.222 |  | -0.187 | 0.01 |  | 0 |  | -0.016 | 0.191 | 0.073 | 0.018 |
| PSMC3 (UniProt E9PLG2) | 0.206 | 0.168 | 0.101 | 0.245 |  | -0.288 | -0.101 | -0.058 |  | 0.147 |  |  |  | 0.258 |  |  |  | 0.059 |  |  |
| PSMA3 (UniProt G3V4X5) |  | -0.277 |  |  |  |  |  | 0.149 | -0.081 | 0.159 |  |  |  |  |  | 0.174 | 0.067 |  |  |  |
| PNPLA4 (UniProt P41247) | 0.319 | -0.651 (active) |  | -0.095 |  | -0.005 | 0.117 | 0.895 (active) | -0.093 | -0.339 |  | 0.128 | -0.019 | -0.165 | -0.001 | 0.078 | -0.039 | 0.826 (active) | 0.559 | 0.156 |
| PDE4DIP (UniProt E9PS60) |  | -0.225 |  |  |  |  |  | 0.102 |  |  |  |  |  |  |  |  |  |  | 0.212 | -0.007 |
| PHRF1 (UniProt Q9P1Y6) |  |  |  |  |  |  |  |  | -0.296 |  |  |  |  |  |  | 0.084 | 0.159 | -0.099 |  |  |
| PSMD8 (UniProt K7ERW6) |  | -0.021 |  |  |  | -0.231 |  | 0.066 |  |  |  |  |  |  |  |  |  |  |  |  |
| PTEN isoform 2 (UniProt P60484) |  | 0.077 |  |  | 0.312 |  |  | 0.001 | 0.024 |  | 0.158 |  |  |  |  | -0.087 | -0.212 |  |  |  |
| POLR2E (UniProt P19388) |  | 0.112 | -0.027 | -0.001 | 0.157 | 0.02 | 0.089 | -0.078 | -0.058 | 0.055 | -0.03 | -0.007 | 0.112 | 0.025 | 0.306 | 0.005 | -0.088 | 0.023 | 0.14 | -0.056 |
| PRKX (UniProt P51817) |  |  |  |  |  |  |  |  |  | -0.039 |  |  |  |  |  |  |  | 0.108 |  |  |
| PIM1 isoform 2 (UniProt P11309) |  |  |  |  | -0.084 |  |  |  |  |  | -0.263 |  |  |  |  |  |  | 0.721 |  |  |
| PSMC1 (UniProt G3V4X1) |  |  |  |  | 0.066 |  |  |  |  |  | -0.579 | -0.195 | 0.042 |  | -0.046 |  | 0.479 |  | 0.099 | 0.066 |
| PMS2CL (UniProt Q68D20) |  |  | -0.091 |  |  |  |  |  | 0.105 |  |  | -0.189 | -0.154 |  | 0.115 | -0.128 |  | -0.054 |  |  |
| PHLDB1 isoform 2 (UniProt Q86UU1) |  | -0.307 | 0.058 | -0.759 (active) | -0.281 | -0.126 | 0.108 | 0.032 | -0.053 | -0.112 | 0.117 | 0.136 | -0.265 | -0.073 | -0.128 | 0.016 | 0.057 | 0.14 | -0.043 | 0.061 |
| PPP1R12B isoform 6 (UniProt O60237) |  |  |  |  |  |  |  |  |  | -0.024 |  | -0.004 | -0.191 |  | 0.007 |  |  |  |  |  |
| PDE4A (UniProt P27815) |  | 0.055 | -0.102 |  |  | 0.027 |  | 0.065 | -0.098 | -0.157 |  |  |  |  |  | 0.021 | -0.108 |  | -0.171 | -0.016 |
| PTK2B (UniProt Q14289) | -0.029 |  | -0.03 | 0.182 | -0.03 | -0.067 | 0.016 |  | -0.233 | -0.024 | -0.063 | 0.14 | 0.104 | -0.043 | 0.276 | -0.014 | -0.521 | -0.003 | 0.234 | -0.113 |
| PTPA (UniProt A6PVN8) | -0.116 |  | 0.083 | -0.002 | -0.048 | -0.069 | -0.203 |  | -0.04 | -0.122 | -0.084 | -0.134 | 0.008 | 0.075 | 0.013 | 0.05 | 0.232 | 0.114 | 0.1 | -0.075 |
| PIAS4 (UniProt Q8N2W9) |  | -0.178 | 0.047 | 0.036 | -0.013 | -0.009 | 0.021 | 0.061 | -0.278 |  | 0 |  |  | -0.116 |  | 0.313 | 0.002 | 0.199 |  |  |
| PPP2R5B (UniProt Q15173) |  |  |  | 0.16 | -0.277 |  | -0.002 |  |  | 0.006 | -0.057 | -0.187 | 0.095 | -0.047 | -0.042 |  | -0.067 | -0.023 |  |  |
| PAN2 (UniProt Q504Q3) |  |  |  | -0.032 |  |  | 0.299 |  |  | -0.052 |  | -0.123 | -0.02 | 0.013 | -0.09 |  |  |  |  |  |
